# Assay results: PubChem BioAssay (Tox21)
# Results filed as inconclusive are left out. Where a call stands in place of a potency, no number is given. Active and inactive are the calls of the source. Unless noted, calls come from the whole dose curve; as a rule, active = well fitted curve in the direction sought with a large enough effect in the repeat runs; inconclusive = weak or mixed curves; inactive = no such curve, though single readings can be large; an effect the other way counts as inactive or inconclusive.
# Molecular target: Retinoic acid receptor RXR-alpha (Homo sapiens) (UniProt P19793)
# Sequence (P19793 whole entry, looked up): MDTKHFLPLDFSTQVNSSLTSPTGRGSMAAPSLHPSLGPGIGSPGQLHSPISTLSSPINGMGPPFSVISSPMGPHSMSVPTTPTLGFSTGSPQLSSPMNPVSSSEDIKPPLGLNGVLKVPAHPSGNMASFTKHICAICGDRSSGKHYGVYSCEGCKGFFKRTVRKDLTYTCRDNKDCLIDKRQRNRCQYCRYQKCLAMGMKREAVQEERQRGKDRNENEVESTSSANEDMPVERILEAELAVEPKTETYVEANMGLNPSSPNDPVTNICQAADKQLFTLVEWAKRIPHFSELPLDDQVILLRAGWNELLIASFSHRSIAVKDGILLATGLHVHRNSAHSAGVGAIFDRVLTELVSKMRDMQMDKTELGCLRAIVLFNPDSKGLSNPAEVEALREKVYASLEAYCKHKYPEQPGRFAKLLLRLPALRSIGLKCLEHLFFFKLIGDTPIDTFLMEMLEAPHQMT
# Test: qHTS assay to identify small molecule agonists of the RXR signaling pathway (AID 1159527; calls by dose curve; note: nearly all actives have a fitted effect of over 35% in size; note: potency is the fitted concentration of half-maximal effect)
# Conditions: HEK293T RXRa-UAS-bla, beta-lactamase ratio, 16 h; series mostly up to 76.8 µM
# How it was run: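 Using 9-cis retinoic acid as the reference agonist, chemicals were tested in HEK 293T cells […] for 16 hr; substrate loading lasted 2 hr at room temperature.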
row,SMILES,Potency
1,CN(CC1(C)CCCO1)S(=O)(=O)c1ccc(Cl)c(S(N)(=O)=O)c1 (configuration not stated),inactive
2,COc1cc(N)c(Cl)cc1C(=O)NC1CCN(Cc2ccccc2)CC1,inactive
3,NC(=O)NS(=O)(=O)c1ccc(Cl)cc1,inactive
4,CN1CCN(c2c(F)cc3c(=O)c(C(=O)O)cn4c3c2SCC4)CC1,inactive
5,NC1=NCC2c3ccccc3Cc3ccccc3N12 (configuration not stated),inactive
6,CCCCNc1ccc(C(=O)OCCN(CC)CC)cc1,inactive
7,CC1=C(O)C(=O)OC1C (configuration not stated),inactive
8,CCOC(=O)c1cc(=O)c2c(OCC(COc3cccc4oc(C(=O)OCC)cc(=O)c34)OC(=O)[C@@H](N)CCCCN)cccc2o1,inactive
9,CN(C)CCOc1ccccc1Cc1ccccc1,inactive
10,CCC(=O)Nc1ccc(O)cc1,inactive
11,CCCCC1CCC(=O)O1 (configuration not stated),inactive
12,O=C1C=CC(=O)O1,inactive
13,Cc1cc2c(s1)Nc1ccccc1N=C2N1CCN(C)CC1,inactive
14,CC(=O)Oc1cc(C(C)C)c(OCCN(C)C)cc1C,inactive
15,CCOC(=O)[C@H](CCc1ccccc1)N[C@@H](C)C(=O)N1Cc2cc(OC)c(OC)cc2C[C@H]1C(=O)O,inactive
16,O=C(O)[C@@H](O)[C@H](O)[C@H](O)[C@@H](O)C(=O)O,inactive
17,CCCCCCCCOC(=O)CCCCCCCCC(=O)OCCCCCCCC,9.77 µM (active)
18,O=C1CCC(C2CCCCC2)CC1,inactive
19,CC/C=C\CCOC(=O)CCCCC,inactive
20,Cc1cccc(C)c1NC(=O)CN1CCCCCC1,inactive

row,SMILES,Potency
1,O=CCCc1ccccc1,19.5 µM (active)
2,CCCCC(=O)O[C@]1(C(=O)CO)[C@H](C)C[C@H]2[C@@H]3CCC4=CC(=O)C=C[C@]4(C)[C@@]3(F)[C@@H](O)C[C@@]21C,inactive
3,CC(=O)Nc1ccc(C)c(Cl)c1,inactive
4,c1ccc(CN(CC2=NCCN2)c2ccccc2)cc1,inactive
5,C=Cc1ccccc1,inactive
6,O=C1CCN(c2ccccc2)N1,inactive
7,CNCCC(Oc1ccccc1OC)c1ccccc1 (configuration not stated),inactive
8,OCC(CBr)(CBr)CBr,inactive
9,CN1C(=O)CC(c2ccccc2)C1=O (configuration not stated),inactive
10,C=CCCCCCCCCO,inactive
11,O=C(Cl)c1cccc([N+](=O)[O-])c1,inactive
12,O=C(O)c1cccc(Cl)c1Cl,inactive
13,CC(C)C(=O)OCC(C)(C)C(O)C(C)C (configuration not stated),inactive
14,Cc1onc(-c2ccccc2)c1C(=O)Cl,inactive
15,CCC/C=C/CO,inactive
16,CC(C)C[C@H](NC(=O)OCC1c2ccccc2-c2ccccc21)C(=O)O,inactive
17,NCCC(O)(P(=O)(O)O)P(=O)(O)O,inactive
18,CCCC(CCC)(C(=O)OCC)C(=O)OCC,inactive
19,C=CCc1cc(OC)c(O)c(C(=O)NCCO)c1,inactive

# System: not listed separately
# Test: qHTS assay to identify small molecule agonists of the RXR signaling pathway - cell viability counter screen (AID 1159529); note: nearly all actives have a fitted effect of over 50% in size
# Conditions: RXR-alpha-bla HEK293T viability, CellTiter-Glo, 16 h; series mostly up to 76.8 µM
# How it was run: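 Compounds dissolved in DMSO were pinned onto HEK 293T cells carrying a beta-lactamase reporter under RXR-alpha control and incubated 16 hr. Cytotoxicity was then quantified by CellTiter-Glo luminescence.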
row,SMILES,Potency
1,CN(CC1(C)CCCO1)S(=O)(=O)c1ccc(Cl)c(S(N)(=O)=O)c1 (configuration not stated),inactive
2,NC(=O)NS(=O)(=O)c1ccc(Cl)cc1,inactive
3,CN1CCN(c2c(F)cc3c(=O)c(C(=O)O)cn4c3c2SCC4)CC1,inactive
4,NC1=NCC2c3ccccc3Cc3ccccc3N12 (configuration not stated),inactive
5,CC(=O)Oc1cc(C(C)C)c(OCCN(C)C)cc1C,inactive
6,CCOC(=O)[C@H](CCc1ccccc1)N[C@@H](C)C(=O)N1Cc2cc(OC)c(OC)cc2C[C@H]1C(=O)O,inactive
7,CCCCCCCCOC(=O)CCCCCCCCC(=O)OCCCCCCCC,inactive
8,O=C1CCC(C2CCCCC2)CC1,inactive
9,CC/C=C\CCOC(=O)CCCCC,inactive
10,O=CCCc1ccccc1,inactive
11,c1ccc(CN(CC2=NCCN2)c2ccccc2)cc1,inactive
12,C=Cc1ccccc1,inactive
13,O=C1CCN(c2ccccc2)N1,inactive
14,CNCCC(Oc1ccccc1OC)c1ccccc1 (configuration not stated),inactive
15,OCC(CBr)(CBr)CBr,inactive
16,CN1C(=O)CC(c2ccccc2)C1=O (configuration not stated),inactive
17,Cc1onc(-c2ccccc2)c1C(=O)Cl,inactive
18,CCC/C=C/CO,inactive
19,NCCC(O)(P(=O)(O)O)P(=O)(O)O,inactive

# System: not listed separately
# Test: qHTS assay to identify small molecule antagonists of the retinoid acid receptor (RAR) signaling pathway - cell viability counter screen (AID 1159551); note: nearly all actives have a fitted effect of over 35% in size
# Conditions: C3RL4 cells viability, ATP luminescence (CellTiter-Glo), 6 h; series mostly up to 92.4 µM
# How it was run: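 Viability of C3RL4 cells is quantified from ATP by luminescence after 6 h treatment at 37 C with compounds and 1 uM retinol.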
row,SMILES,outcome
1,CN(CC1(C)CCCO1)S(=O)(=O)c1ccc(Cl)c(S(N)(=O)=O)c1 (configuration not stated),inactive
2,COc1cc(N)c(Cl)cc1C(=O)NC1CCN(Cc2ccccc2)CC1,inactive
3,NC(=O)NS(=O)(=O)c1ccc(Cl)cc1,inactive
4,CN1CCN(c2c(F)cc3c(=O)c(C(=O)O)cn4c3c2SCC4)CC1,inactive
5,NC1=NCC2c3ccccc3Cc3ccccc3N12 (configuration not stated),inactive
6,CCCCNc1ccc(C(=O)OCCN(CC)CC)cc1,inactive
7,CC1=C(O)C(=O)OC1C (configuration not stated),inactive
8,CCOC(=O)c1cc(=O)c2c(OCC(COc3cccc4oc(C(=O)OCC)cc(=O)c34)OC(=O)[C@@H](N)CCCCN)cccc2o1,inactive
9,CN(C)CCOc1ccccc1Cc1ccccc1,inactive
10,CCC(=O)Nc1ccc(O)cc1,inactive
11,CCCCC1CCC(=O)O1 (configuration not stated),inactive
12,O=C1C=CC(=O)O1,inactive
13,Cc1cc2c(s1)Nc1ccccc1N=C2N1CCN(C)CC1,inactive
14,CC(=O)Oc1cc(C(C)C)c(OCCN(C)C)cc1C,inactive
15,CCOC(=O)[C@H](CCc1ccccc1)N[C@@H](C)C(=O)N1Cc2cc(OC)c(OC)cc2C[C@H]1C(=O)O,inactive
16,O=C(O)[C@@H](O)[C@H](O)[C@H](O)[C@@H](O)C(=O)O,inactive
17,CCCCCCCCOC(=O)CCCCCCCCC(=O)OCCCCCCCC,inactive
18,O=C1CCC(C2CCCCC2)CC1,inactive
19,CC/C=C\CCOC(=O)CCCCC,inactive
20,Cc1cccc(C)c1NC(=O)CN1CCCCCC1,inactive

row,SMILES,outcome
1,O=CCCc1ccccc1,inactive
2,CCCCC(=O)O[C@]1(C(=O)CO)[C@H](C)C[C@H]2[C@@H]3CCC4=CC(=O)C=C[C@]4(C)[C@@]3(F)[C@@H](O)C[C@@]21C,inactive
3,CC(=O)Nc1ccc(C)c(Cl)c1,inactive
4,c1ccc(CN(CC2=NCCN2)c2ccccc2)cc1,inactive
5,C=Cc1ccccc1,inactive
6,O=C1CCN(c2ccccc2)N1,inactive
7,CNCCC(Oc1ccccc1OC)c1ccccc1 (configuration not stated),inactive
8,OCC(CBr)(CBr)CBr,inactive
9,CN1C(=O)CC(c2ccccc2)C1=O (configuration not stated),inactive
10,C=CCCCCCCCCO,inactive
11,O=C(Cl)c1cccc([N+](=O)[O-])c1,inactive
12,O=C(O)c1cccc(Cl)c1Cl,inactive
13,CC(C)C(=O)OCC(C)(C)C(O)C(C)C (configuration not stated),inactive
14,Cc1onc(-c2ccccc2)c1C(=O)Cl,inactive
15,CCC/C=C/CO,inactive
16,CC(C)C[C@H](NC(=O)OCC1c2ccccc2-c2ccccc21)C(=O)O,inactive
17,NCCC(O)(P(=O)(O)O)P(=O)(O)O,inactive
18,CCCC(CCC)(C(=O)OCC)C(=O)OCC,inactive
19,C=CCc1cc(OC)c(O)c(C(=O)NCCO)c1,inactive
